An excerpt weighted towards active compounds, which were near 19% of everything screened.
TDP1 cell noCPT = qHTS for Inhibitors of human tyrosyl-DNA phosphodiesterase 1 (TDP1): qHTS in cells in absence of CPT; DT40 Tdp1-/- hTDP1 cells, no CPT, ATP luminescence, 48 h; Potency, µM (doses to about 46.2 µM), for inactives: top-dose activity change, negative = growth inhibition, usual class: inhibitors; 15% of 420,000 active; AID 686978, 2013; further: potency means the concentration at half of the fitted maximal effect; nearly all actives have a fitted effect of over 55% in size
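DT40 Tdp1-/-;hTDP1 cells, no CPT (DMSO vehicle only), 400 cells/well; compounds pin-transferred; ≥48 hr, 37 °C; CellTiter-Glo 30 min RT dark, luminescence read.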
IL1B secr inh = inhibitors of inflammasome signaling (IL-1 beta secretion); THP-1 LPS/ATP IL-1B secretion, AlphaLISA, 16 h; stronger effect = lower value; activity change, % at 57.5 µM; 4.7% of 360,000 active; AID 743279; in the data active means activity change below about -50%; inconclusive means mostly about -30% to -49%
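THP-1 cells pretreated 1 hr with compounds (up to 57.5 uM final), then stimulated with LPS (250 ng/mL final) plus ATP (1.25 mM final); secreted IL-1B measured by AlphaLISA after 16 hr, decreased signal indicating inhibition.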
HT1080-NT tox = kills 2HG-producing HT-1080-NT fibrosarcoma cells; HT-1080-NT fibrosarcoma viability, CellTiter-Glo ATP luminescence, 48 h; Potency, µM (highest dose often 46.1 µM), for the others: top-dose activity, negative = less viability, hits mostly cytotoxic; 1.6% of 360,000 active; AID 686970;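 further: NT is the 2HG producing partner of a matched IDH1 knockdown line; potency means the concentration at half of the fitted maximal effect; 0% = DMSO-treated cells and -100% = media-only wells without cells; nearly all actives have a fitted effect of over 55% in size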
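Viability by CellTiter-Glo luminescence after 48 h compound exposure at 37C of HT-1080-NT cells (750/well, RPMI, 5% FBS). % activity scaled between DMSO wells and medium-only wells, then curve-fitted and categorized by curve class.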
ELG1 DNA repair = inhibitors of ELG1-dependent DNA repair in HEK293T cells; HEK293T ELG1-luciferase reporter, luminescence, 16 h; DNA damage induced by 5-fluorouridine; Potency, µM (doses to about 46.1 µM), for the others: at the highest dose activity change, negative = inhibition, usual class: inhibitors; 2.3% of 330,000 active; AID 504467; further: potency means the concentration at half of the fitted maximal effect; nearly all actives have a fitted effect of over 55% in size
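Overnight (16 hr) co-exposure of 2,000 cells/well to 5-fluorouridine and compound at 37 °C preceded detection. Luciferase was quantified via ONE-Glo luminescence; loss of signal denotes inhibition.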
DT40 TDP1 CPT = DT40-hTDP1 cell growth loss with CPT | Potency, µM (top dose mostly 46.2 µM), for the others: at the top dose activity change, negative = growth inhibition, hits mostly inhibitors | chicken DT40 Tdp1-/-;hTDP1 cells + 20 nM CPT, ATP luminescence, 48 h | 12% of 420,000 active; further: potency means the concentration at half of the fitted maximal effect; nearly all actives have a fitted effect of over 55% in size
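Chicken DT40 Tdp1-/- cells stably complemented with human TDP1 were seeded at 400 cells/well in medium containing 20 nM camptothecin, exposed to pin-transferred compounds, and grown at 37 °C for at least 48 hr. Viability was read as ATP luminescence.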
HT1080 IDH1KD tx = HT-1080 IDH1 knockdown cell toxicity (counter line) | AID 686971 | 2% of 360,000 active | HT-1080 IDH1 knockdown viability, ATP luminescence, 48 h | Potency, µM (doses to about 46.1 µM), inactives show at the top dose activity, negative = toxicity, most hits filed as cytotoxic;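 further: potency means the concentration at half of the fitted maximal effect; 0% = DMSO wells and -100% = cell-free medium wells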
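Knockdown cells (IDH1KD HT-1080) received compounds 2 h after plating at 750 cells/well and were kept 48 h at 37 °C in 5% FBS RPMI. A CellTiter-Glo luminescence read gave % activity for curve fitting.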
The depositor's hits bear a star; ? = inconclusive; . = no result shown; ! = repeats disagree. Unless noted, the call rests on the fitted dose curve; in most records, active means well fitted curve in the direction sought with a large enough effect; inconclusive means small, poorly fitted or top-dose-only effect, or another doubt; inactive means no such curve, though single readings can be large; an effect the other way counts as inactive or inconclusive. Unless noted, on the % scale 0 is the no-effect control and ±100 the full control effect.

SMILES | TDP1 cell noCPT | IL1B secr inh | HT1080-NT tox | ELG1 DNA repair | DT40 TDP1 CPT | HT1080 IDH1KD tx
COc1ccccc1C(=O)Nc1ccc2nc(SCC(=O)N(C)c3ccccc3)sc2c1 | 11.6µM* | . | . | . | 18.4µM* | .
CSc1ccccc1C(=O)C1CCCN(Cc2cccc(C)n2)C1 (centres undefined) | ? | -75.3* | ? | -15.2% | ? | ?
COCCNC(=O)c1c(NC(=O)c2ccco2)n(Cc2ccccc2)c2nc3ccccc3nc12 | 20.6µM* | -8.4 | -19.0% | ? | ? | -9.4%
N[C@H](C(=O)O)[C@@H]1CC(Cl)=NO1 | 2.11µM* | . | . | . | 1.68µM* | .
O=C(c1ccc(-c2ccccc2)c(F)c1)C1CCCN(CCO)C1 (centres undefined) | ? | -74.6* | ? | 11.6% | ? | ?
O=C1CS[C@@H](c2ccccc2Cl)c2cc(Cl)ccc2N1 | ? | . | . | . | -7.5% | .
Cc1cccc(NP2(=O)NCCCN2)c1 | 0.1% | -13.0 | 3.0% | . | -6.5% | 2.6%
Cc1cc(C)c(-c2csc(NC(=O)COC(=O)c3ccc4c(c3)OCO4)n2)c(C)c1 | 25.9µM* | -5.0 | 14.4% | 0.3% | ? | 8.8%
CC[C@@]1(O)CC(O)c2c(cc3c(c2O)C(=O)c2c(O)ccc(O)c2C3=O)C1C(=O)OC (some centres undefined) | -16.4% | . | . | . | -20.0% | .
Cc1cccc(CN2CCCC(C(=O)c3ccc(C(F)(F)F)cc3)C2)n1 (centres undefined) | 18.4µM* | 17.2 | -0.4% | -11.0% | ? | ?
O=C(O)CF | -9.1% | . | . | . | -1.9% | .
CCCCCCn1c(=O)c(C(=O)Nc2nc(CC(=O)OCC)cs2)c(O)c2ccccc21 | 3.66µM* | 3.1 | 1.6% | 1.64µM* | 3.66µM* | -5.5%
CCOC(=O)C1(c2ccccc2)CCN(CC(=O)c2ccc(NC(C)=O)cc2)CC1 | ? | 10.9 | -4.5% | . | ? | -4.4%
CCC(=NCc1ccc2c(c1)OCO2)c1c(O)n(C2CCCCC2)c(=O)[nH]c1=O | ? | 1.4 | -23.4% | 20.6µM* | ? | ?
O=c1n(Cl)c(=O)n(Cl)c(=O)n1Cl | 3.4% | . | . | . | 7.1% | .
Cc1cccc(N2CCc3c2nc2ccccc2c3N)c1 | ? | -91.4*! | 0.0% | ? | 14.6µM* | -0.8%
COC1=C(C)C(=O)c2c(c(COC(N)=O)c3n2C[C@@H]2[C@@H]3N2C)C1=O (some centres undefined) | 0.0251µM* | . | . | . | 0.1µM* | .
O=C(CN1CCCCC1)c1ccccc1Cl | -7.4% | 12.2 | 0.1% | ? | -13.2% | 0.0%
COc1cccc(CN2CC=C(c3ccc(F)cc3)CC2)c1 | -9.2% | -7.9 | -9.9% | -0.4% | -1.4% | -20.3%
COCCCn1c(N)c(C(=O)Nc2sc3c(c2C(=O)OC)CCCC3)c2nc3ccccc3nc21 | 17.8µM* | -71.9* | 0.0% | 0.2% | ? | 15.3%
CN1CCC(N(C)c2nc(-c3ccc([N+](=O)[O-])cc3)nc3ccccc23)CC1 | 11.6µM* | -96.2* | ? | ? | 8.2µM* | ?
O=C(NC1CONC1=O)OCC(Cl)(Cl)Cl (centres undefined) | -3.9% | 10.8 | -1.7% | -5.7% | -1.2% | 1.4%
CCCCn1c(=O)c(C(=O)NC(C)c2ccccc2)c(O)c2ccccc21 (centres undefined) | ? | -6.0 | 15.3% | -10.4% | ? | 16.6%
O=C1NC(=O)C(=Cc2cc3c(cc2[N+](=O)[O-])OCO3)C(=O)N1 | ? | 19.1 | 1.0% | 15.6% | -3.4% | -0.2%
O=C(Nc1ccccc1)C1=C[C@H](c2ccccc2)C[C@H](OCCCCO)O1 | ? | -18.6 | -16.1% | . | 16.4µM* | -21.5%
SMILES | TDP1 cell noCPT | IL1B secr inh | HT1080-NT tox | ELG1 DNA repair | DT40 TDP1 CPT | HT1080 IDH1KD tx
CN1c2ccc([N+](=O)[O-])cc2CC2(C(=O)NC(=O)NC2=O)C1c1ccccc1 (centres undefined) | ? | 11.0 | -2.7% | 3.3% | ? | -4.8%
COc1ccc(OC)c(N2C(=O)NC(=O)/C(=C\c3ccc([N+](=O)[O-])s3)C2=O)c1 | ? | ? | -13.2% | 0.4% | 16.4µM* | -18.0%
Cc1nc2ccc(NC(=O)c3ccc(Cl)s3)cc2s1 | -25.0% | -8.3 | -17.2% | ? | ? | -27.6%
COC(=O)C1=C(c2cc3ccccc3s2)C[C@@H]2CC[C@H]1N2C(=O)NC1CC1 | 14.6µM* | 18.2 | 0.2% | . | ? | 0.5%
Clc1ccc(C2CC3CCC2N3)cn1 (centres undefined) | -1.6% | . | . | . | -9.7% | .
CN1C2CCC1CC(OC(=O)c1ccc(Cl)cc1)C2 (centres undefined) | ? | -8.2 | -12.0% | -11.3% | ? | -1.6%
CC(=O)N1c2ccc(S(=O)(=O)N3CCCC(C(=O)Nc4cc(C)cc(C)c4)C3)cc2CC1C (centres undefined) | ? | -2.6 | -0.8% | ? | ? | -15.1%
CC(C)(C)c1ccc(C(=O)Nc2ccc3nc(SCC(=O)N4CCCC4)sc3c2)cc1 | 4.11µM* | . | . | . | 8.2µM* | .
O=S(=O)(c1cccc(C(F)(F)F)c1)N1Cc2ccccc2-n2nncc2C1 | 9.2µM* | 15.2 | -7.8% | . | 23.1µM* | -7.2%
C=CCNC(=O)c1c(N)n(Cc2ccco2)c2nc3ccccc3nc12 | 14.6µM* | -14.2 | ? | ? | 7.31µM* | ?
Clc1ccc(C(Cn2ccnc2)OCc2csc3c(Cl)cccc23)c(Cl)c1 (centres undefined) | 13µM* | -77.8* | ? | ? | 23.1µM* | 20.6µM*
c1ccc(-c2[nH]c(-c3ccccc3)[n+](CC3CO3)c2-c2ccccc2)cc1 (centres undefined) | 10.3µM* | -56.3* | -24.8% | 23.1µM* | 5.8µM* | -22.8%

Bioassay records deposited in PubChem BioAssay by National Center for Advancing Translational Sciences (NCATS).
